High-throughput results: PubChem, Sanford-Burnham Center for Chemical Genomics
Compounds with a hit are over-represented: about 4% of the library has one in this group of screens.
tim23-1 inh – growth inhibitors of tim23-1 mutant yeast, primary screen, luminescence, uHTS. S. cerevisiae tim23-1 growth, BacTiter-Glo luminescence, 24 h. inhibition, % at 20 µM. 1.3% of 330,000 active;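 active = growth inhibition of the mutant yeast at or above 50%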;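 also: temperature-sensitive mutant grown at 25 °C; plate controls were DMSO-treated mutant yeast for no effect and medium wells lacking yeast for full effect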
NLRP3 yeast inh – NALP3 inflammasome inhibitors in reconstituted yeast, primary screen, luminescence, uHTS. Yeast reconstituted NLRP3/ASC/caspase-1, beta-gal luminescence, 24 h. AID 2825, 2010. inhibition, % at 10 µM. 0.39% of 330,000 active;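 active = inhibition of 50% or more; inactive = inhibition below 50%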;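 also: plate controls were induced DMSO wells for no effect and uninduced yeast grown without galactose for full effect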
NALP1 inh – NALP1 inflammasome inhibitors in reconstituted yeast, colorimetric, S. cerevisiae, triplicate retest. S. cerevisiae NALP1/ASC/caspase-1 growth, X-gal OD620, 72 h. inhibition, % at 10 µM. 0.61% of 280,000 active; in the data active = inhibition mostly above about 24%, no sharp cut-off; inactive = mostly below about 32%
TIM10 inh – growth inhibitors of isogenic TIM10 control yeast, primary screen, counter-screen for tim10-1 yeast inhibitor project, luminescence, uHTS; 1.4% of 330,000 active; S. cerevisiae TIM10 strain growth, BacTiter-Glo luminescence, 24 h; AID 463195, 2010; inhibition, % at 10 µM;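 active = inhibition of 40% or more at the single tested concentration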;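 also: wild-type TIM10 isogenic control strain grown at permissive 25 °C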
tim10-1 inh – growth inhibitors of tim10-1 mutant yeast, primary screen, luminescence, uHTS. S. cerevisiae tim10-1 ts strain growth, BacTiter-Glo, 24 h. inhibition, % at 20 µM. 2.2% of 330,000 active. AID 463190, 2010;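 active = inhibition of at least 40%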;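 also: mutant grown at 25 °C; 0% = DMSO wells with yeast and 100% = wells holding no yeast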
tim10-1 conf – growth inhibitors of tim10-1 mutant yeast, confirmation, single concentration, luminescence, S. cerevisiae | S. cerevisiae tim10-1 ts strain growth, BacTiter-Glo, 24 h | inhibition, % at 20 µM | 56% of 7,400 active | shares compounds with tim10-1 inh;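 active = inhibition of yeast growth at or above a set limit in either of two repeat tests at 20 µM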;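 also: tim10-1 mutant grown at permissive 25 °C to find synthetic lethal compounds; 0% = DMSO yeast wells and 100% = medium wells without yeast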
TIM10 conf – growth inhibitors of wild-type TIM10 yeast, confirmation, counter-screen for tim10-1 synthetic lethality project, single concentration, luminescence, S. cerevisiae; shares compounds with TIM10 inh; S. cerevisiae tim10 strain growth, BacTiter-Glo luminescence, 24 h; inhibition, % at 10 µM; 63% of 4,600 active; AID 463215, 2010;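 active = inhibition of yeast growth at or above a set limit in either of two replicates at 10 µM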;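 also: this counterscreen used the strain with wild-type TIM10; 0% = yeast with DMSO and 100% = medium wells lacking yeast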
Active calls of the source: *; . = not tested or not shown.

SMILES	tim23-1 inh	NLRP3 yeast inh	NALP1 inh	TIM10 inh	tim10-1 inh	tim10-1 conf	TIM10 conf
Cc1cc(Cn2nc(C(=O)NCc3cccc(C(F)(F)F)c3)cc2-c2ccccc2)on1	-4	-1	.	-8	24	.	.
Cc1ccc(OC(=O)c2cccc([N+](=O)[O-])c2)c(-n2nc3ccccc3n2)c1	-4	-9	20	-15	25	.	.
CC1CCCN(C(=O)c2ccc([N+](=O)[O-])o2)C1 (stereo not given)	41	27	0	46*	57*	40*	40*
CC(Oc1ccccc1F)C(=O)NNC(=O)c1ccc(F)c(S(=O)(=O)N2CCOCC2)c1 (stereo not given)	5	-2	14	4	17	.	.
CN(C)c1ccc(/C=N/NC(=S)NCc2ccccc2)cc1	26	23	-1	55*	43*	32*	44*
COc1ccc(OCCC(=O)OCC(=O)NC2CCCCC2)cc1	27	5	.	2	21	.	.
CCN(CC(=O)Nc1ccc(OC)cc1)C(=O)c1ccc2[nH]c3c(c2c1)CC(C)CC3 (stereo not given)	44	7	.	29	26	.	.
FC(F)Sc1ccc(NC(=S)NC2CCCCC2)cc1	31	24	-8	66*	65*	67*	62*
CCC1=Nc2cc(C(=O)N3CCCCC3)ccc2Sc2ccc(C)cc21	8	17	4	8	8	.	.
CCS(=O)(=O)N1Cc2ccccc2CC1C(=O)NC(C)C12CC3CC(CC(C3)C1)C2 (stereo not given)	35	20	26	47*	41*	30*	-17
CC(C)C(NC(=O)C(Cc1ccccc1)NC(=O)OCc1ccccc1)C(=O)O (stereo not given)	5	-3	6	-1	15	.	.
COc1ccc(C(=O)Nn2c(C)nc3ccccc3c2=O)cc1[N+](=O)[O-]	1	11	-16	-4	7	.	.
Cc1ccnn2cc3c(=O)n(C)c(=O)n(C)c3c12	41	6	-3	72*	53*	51*	-9
O=[N+]([O-])c1ccc(-c2nc(-c3cccs3)c(-c3cccs3)[nH]2)cc1	15	-10	8	69*	65*	52*	61*
O=C1c2ccccc2NC(c2ccc(-c3ccc(F)cc3)o2)N1O (stereo not given)	19	9	.	-4	5	.	.
CSc1cccc(NC(=O)/C=C/c2ccccc2)c1	44	45	12	40	30	.	16
O=C(c1ccc(-c2ccc([N+](=O)[O-])cc2)o1)N1CCCC(C(F)(F)F)C1 (stereo not given)	44	19	.	43*	64*	55*	48*
CCOC(=O)C1CCN(C(=O)c2sc3nc(-c4ccc(F)cc4)cn3c2C)CC1	43	-2	5	78*	74*	74*	69*
CCOC(=O)c1c(NC(C)=O)sc2c(O)cccc12	17	6	29	50*	45*	17	38*
Cc1ccc2c(c1)/C(=C/c1ccccc1)C(=O)N2	24	25	26	49*	55*	39*	62*
NC(=O)/C=C\C(=O)Nc1cccc(C(F)(F)F)c1	31	25	61*	56*	61*	55*	66*
COc1ccc(-c2ccnc3nc(N4CCN(c5ccccc5)CC4)nn23)cc1	48	27	37	47*	43*	36*	26
CC(C)(C)c1ccc(-c2cc(-c3ccccc3O)[nH]n2)cc1	43	14	13	41*	49*	42*	22
COc1ccc(-c2cc(-c3cccs3)nc3sc(C#N)c(N)c23)cc1	28	15	19	17	35	.	.
CN1c2ccccc2Oc2nnc(N3CCN(Cc4ccccc4)CC3)cc21	47	21	-8	75*	41*	54*	44*
SMILES	tim23-1 inh	NLRP3 yeast inh	NALP1 inh	TIM10 inh	tim10-1 inh	tim10-1 conf	TIM10 conf
Cc1nn(C)c(C)c1NC(=O)Nc1ccc(Cl)c(Cl)c1	37	8	22	40*	60*	58*	25
O=C1C=C(c2ccccc2)C(=O)N1Nc1ccccc1	24	41	-1	40	-5	.	.
COc1cccc(CN(C)C(=O)c2ccc(N3CCCC3)c([N+](=O)[O-])c2)c1	32	26	3	-4	30	.	.
Cn1nc(C(F)(F)F)c2cc(NC(=O)OCc3ccc(F)cc3)sc21	-6	18	-12	56*	58*	49*	54*
C[n+]1c2n(c3ccccc31)N=C(c1ccc(Br)cc1)CS2	27	6	36	43*	44*	44*	32*
CCCC(=O)N(CCN1CCOCC1)c1nc2c(OC)ccc(OC)c2s1	5	1	16	-1	4	.	.
CCCCCCCC(=O)N/N=C/c1cccnc1	9	35	-12	-8	3	.	.
CC(=O)c1ccc(NC(=O)CCOc2cc(C)ccc2C)cc1	19	35	10	-2	15	.	.
O=S(=O)(NCCSCc1c(Cl)cccc1Cl)c1ccc2c(c1)OCCO2	48	-9	-2	50*	53*	45*	35*
CCc1ccccc1NC(=O)C1=CC(c2ccc(OC)c(OC)c2)=NS(=O)(=O)N1C	12	16	2	-10	5	.	.
O=C(COc1ccc(Cl)cc1)NCc1nnc(SCC(=O)NC2CCCC2)o1	-2	-5	17	-14	11	.	.
COc1ccc(S(=O)(=O)N2CCN(C/C=C/c3ccccc3)CC2)cc1F	-13	34	23	-31	-21	.	.
C/C(=N\NC(=S)NCc1ccccc1)c1ccc2c(c1)OCCO2	49	6	7	46*	43*	49*	39*
O=c1oc2ccccc2nc1/C=C(O)/C=C\c1ccccc1	39	14	.	45*	58*	46*	44*
CCOc1cc(/C=N/NC(=O)c2cc(-c3cccnc3)nc3ccccc23)ccc1O	39	-4	-6	44*	45*	38*	28
CC(=NC1CC1)C1=C(O)c2ccccc2C1=O	0	21	-2	-5	-5	.	.
C=CCn1c(CCc2cc(C(C)(C)C)c(O)c(C(C)(C)C)c2)n[nH]c1=S	47	32	-6	42*	50*	21	40*
O=C(Oc1ccc(F)cc1C(=O)/C=C/c1cccs1)c1cccc([N+](=O)[O-])c1	21	-7	8	50*	51*	40*	1
